# ERK AVP block = qHTS Assay for Inhibitors of the ERK Signaling Pathway using a Homogeneous Screening Assay; Potency, µM (top dose mostly 57.5 µM), for inactives: top-dose activity, negative = inhibition, actives largely listed as inhibitors; actives 0.99% (n = 72,000); HEK293-V1b, vasopressin-stimulated pERK AlphaScreen; further: potency means the concentration at half of the fitted maximal effect; on the % scale 0 is the no-effect control and ±100 the full control effect; nearly all actives have a fitted effect of over 55% in size
#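 HEK293 cells stably expressing V1b receptor, seeded overnight in 1% FBS, were treated with compounds for 30 min at 37C, then stimulated 5 min with 25 nM vasopressin; phospho-ERK read by AlphaScreen SureFire after lysis.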
# HEK293 cAMP cs = qHTS Assay for Agonists of the Thyroid Stimulating Hormone Receptor: Activators of Intracellular cAMP Concentrations in Parental HEK 293 | parental HEK293 CNG cAMP sensor, membrane potential fluorescence | Potency, µM (titrated, usually from 57.1 µM), for inactives: top-dose activation, usual class: activators | actives 2.5% (n = 73,000); further: potency means the concentration at half of the fitted maximal effect; % of control where 0% means no effect; nearly all actives have a fitted effect of over 55% in size
#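 Parental HEK 293 cells stably expressing a modified CNG channel (no TSHR) report cAMP rise as membrane depolarization. Membrane potential dye with 100 uM RO 20-1724 was loaded for 60 min at room temperature, then compound added for 30 min; fluorescence read at 590 nm.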
# TSHR ag = qHTS Assay for Agonists of the Thyroid Stimulating Hormone Receptor; Thyrotropin receptor (Homo sapiens), P16473; HEK293-CNG-TSHR cells (CNG channel as cAMP sensor), membrane potential dye, cAMP; Potency, µM (doses to about 57.1 µM), without a hit: at the top dose activation, actives largely listed as activators; actives 0.48% (n = 73,000); AID 926, 2007; active means well fitted activation curve with a large enough effect in the main read-out, with a control signal flat, not every such curve was filed as active; inconclusive means small, poorly fitted or top-dose-only effect, or a change in a side signal; inactive means no such curve, though single readings can be large or run the other way; % of control where 0% means no effect;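 further: the control signal comes from parental cells without the receptor; potency means the concentration at half of the fitted maximal effect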
# Target sequence (P16473 whole entry, looked up): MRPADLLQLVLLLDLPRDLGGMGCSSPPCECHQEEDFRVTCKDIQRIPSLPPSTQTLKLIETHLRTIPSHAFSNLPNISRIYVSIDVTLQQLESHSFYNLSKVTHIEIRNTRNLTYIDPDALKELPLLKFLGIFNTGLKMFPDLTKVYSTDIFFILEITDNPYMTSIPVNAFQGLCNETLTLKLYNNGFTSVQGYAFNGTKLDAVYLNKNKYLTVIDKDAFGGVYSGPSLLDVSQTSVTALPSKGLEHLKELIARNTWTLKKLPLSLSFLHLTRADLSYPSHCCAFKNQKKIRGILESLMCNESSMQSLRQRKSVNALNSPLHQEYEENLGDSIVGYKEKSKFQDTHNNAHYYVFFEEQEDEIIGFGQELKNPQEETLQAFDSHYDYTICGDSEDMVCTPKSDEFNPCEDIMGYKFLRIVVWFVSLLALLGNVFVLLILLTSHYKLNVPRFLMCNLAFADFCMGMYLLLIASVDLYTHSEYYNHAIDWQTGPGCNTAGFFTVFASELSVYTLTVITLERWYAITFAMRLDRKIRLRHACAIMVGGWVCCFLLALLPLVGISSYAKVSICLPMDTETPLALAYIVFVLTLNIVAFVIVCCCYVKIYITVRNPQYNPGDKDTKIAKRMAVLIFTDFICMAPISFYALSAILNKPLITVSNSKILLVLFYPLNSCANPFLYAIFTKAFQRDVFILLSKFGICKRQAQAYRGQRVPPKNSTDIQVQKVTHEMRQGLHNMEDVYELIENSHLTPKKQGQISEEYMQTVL
#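 HEK 293 cells stably expressing TSHR and a modified CNG channel, with CNG-only parental cells as counterscreen, were preloaded 60 min at room temperature with membrane potential dye containing 100 uM RO 20-1724. Compound exposure was 30 min, and depolarization was read as fluorescence at 590 nm.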
# CRE Fsk mod = Cell signaling CRE-BLA (Fsk stim); CHO CRE-bla reporter (cAMP response element driving beta-lactamase), forskolin EC10, beta-lactamase ratio; actives 2.5% (n = 71,000); Potency, µM (doses to about 38.2 µM), without a hit: top-dose activity change, negative = inhibition, most hits filed as activators; active means well fitted activation curve with a large enough effect in the signal ratio, with a control signal flat, not every such curve was filed as active; inconclusive means small, poorly fitted or top-dose-only effect, or effect the other way, or a change in a side signal; the % refers to the signal ratio; further: potency means the concentration at half of the fitted maximal effect; % of control where 0% means no effect
#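 The 460nm/530nm emission ratio after CCF4 loading defined %Activity, from which AC50 values were obtained. CRE-bla CHO cells received compound dilution series together with an EC10 level of NKH 477 for 3 hours at 37 degrees Celsius.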
# HEK293 cAMP cnt = Confirmation Concentration-Response Assay for Agonists of the Thyroid Stimulating Hormone Receptor: Activators of Intracellular cAMP Concentrations in Parental HEK 293; shares compounds with TSHR ag; 150 tested, under 10 active; parental HEK293 CNG biosensor, cAMP membrane potential fluorescence; activity change, negative = inhibition, % at 32.9 µM
# The depositor's hits bear a star; u = inconclusive; x = not tested or not shown; [ ] = remark or other dose. This is a sample that favours compounds with a hit; in the whole collection about 6% have one here. Unless noted, the call rests on the fitted dose curve; in most records, active means well fitted curve in the direction sought with a large enough effect; inconclusive means small, poorly fitted or top-dose-only effect, or another doubt; inactive means no such curve, though single readings can be large; an effect the other way counts as inactive or inconclusive.
SMILES,ERK AVP block,HEK293 cAMP cs,TSHR ag,CRE Fsk mod,HEK293 cAMP cnt
COC(=O)c1cc(NC2c3ccccc3C(=O)N2c2cccnc2)cc(C(=O)OC)c1 (centres undefined),7.5%,15.1%,15.8µM*,20.4%,17.7
Cc1noc(/C=C/c2ccco2)c1S(=O)(=O)N1CCC(C(=O)NCc2ccco2)CC1,-4.3%,11.9%,31.6µM*,-15.6%,17.7
O=C1C=C(NCc2ccccc2)C2(CCCCC2)O1,-11.3%,22.4%[11.4 µM],x,10.9%[7.6 µM],16.9[25.6 µM]
O=C(CN1CCN(S(=O)(=O)c2ccc(Br)cc2)CC1)Nc1ccc(F)cc1F,11.0%,u,u,5.2%,x
N#Cc1cccc(NC(=O)N2CC[C@@]3(CCCN(S(=O)(=O)c4ccccc4)C3)C2)c1,u,18.2%,x,-5.9%,x
CCn1c(=O)c(C(=O)CN2CCCc3ccccc32)c(N)n(Cc2ccccc2)c1=O,-20.2%,-7.7%,-21.2%,u,-16.6[25.6 µM]
O=c1cc(CO)occ1O,-1.3%,-4.3%,-4.3%,u,x
Oc1ccccc1Cn1c(-c2ccccc2O)nc2ccccc21,u,-13.1%,10µM*,15.7%,-14.6
COc1ccc(C(=O)Oc2c(CN3CCOCC3)cc(Cl)c3cccnc23)cc1,-12.2%,u,u,14.1%,x
COc1ccc(-c2cc(CCCC(=O)NCCc3ccc(OC)cc3OC)no2)cc1,10.5%,u,u,-4.9%,x
CC1(C)CC(=O)C2=C(C1)OC(N)=C(C#N)C2CCc1ccccc1 (centres undefined),-8.1%,27.6%,20µM*,5.6%,14.3
Nc1cc(CN2C(=O)c3ccccc3C2=O)cc(Cl)c1O,-23.0%,-2.0%,2.2%,9.2%,4.5[25.6 µM]
COCC(=O)N1CCC2(CC1)CN(C(=O)Nc1cccc(C#N)c1)C2,-6.2%,-4.5%,2.2%,-9.3%,x
C[C@H]1CC[C@H]2C(=O)N3[C@H](c4ccc(Br)cc4)[C@@H](C)CC[C@H]3C(=O)N2[C@@H]1c1ccc(Br)cc1,4.7%[11.5 µM],u,u,x,x
Cc1cc(=O)oc2c(OS(C)(=O)=O)c(OS(C)(=O)=O)ccc12,13.7%[11.5 µM],28.0%[11.4 µM],x,1.4%[7.6 µM],x
COc1ccc2c(c1OC)C(Cc1ccccc1)N1CCc3cc4c(cc3C1C2)OCO4 (centres undefined),-24.2%,x,x,x,x
COc1cc(NC(=O)c2cc3c(=O)n(C)c4ccccc4c3n2C)cc(OC)c1OC,-12.1%,-6.7%,2.7%,16.9%,x
Cc1occc1-c1nnc(SCC(=O)NCc2ccco2)n1CC(C)C,11.8%,12.2%,20µM*,-4.1%,-9.6
COCCn1cnc2c(c1=O)c1nc3ccccc3nc1n2/N=C/c1cccc(OC)c1OC,-23.8%,-15.3%,-9.9%,u,x
COc1cc(NC(=O)c2cc(-n3cnnc3)ccc2Cl)cc(OC)c1,-15.0%,6.1%,x,u,-1.3[25.6 µM]
Cc1ccc2[nH]c(C(=O)O)c(-c3ccccc3)c2c1,-20.6%,-23.4%,10.7%,u,x
CC1CC[C@]2(CO)CC[C@]3(C)C(=CCC4[C@@]5(C)CCC(O)C(C)(C)C5CC[C@@]43C)C2C1C (some centres undefined),-1.8%,x,x,x,x
CCCn1c(-c2ccc(F)cc2)nc2c(NCCN(CC)CC)nc(C)nc21,-4.3%,u,u,9.3%,x
